# Measurements as given in the supplement of paper PMC10849652.
# Of roughly 7,900 targets only a part is listed; those with a hit were picked by preference. About 0.6% of all pairs of compound and target were hits. Values without a mark were called inactive.
# Compound: c1cn2cc(-c3ccc4cn[nH]c4c3)nc(Nc3ccc(N4CCOCC4)cc3)c2n1 [entospletinib]
# Assay: log2 fold change, soluble protein after heating vs DMSO (PISA); higher = thermal stabilisation; K562 cells, 10 uM, 30 min; active = over 0.2 and 3.5 SD of the protein, either way, in both replicates (recomputed)
# Procedure, shortened: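 Aliquots of K562 cells (2×10^6 cells/mL) treated with 10 μM compound for 30 min were heated for 3 min over 48°C-58°C. After pooling and extraction in PBS with 0.5% NP-40 at 4°C, soluble protein from a 21,000xg, 90 min spin was quantified by TMTpro 16plex LC-MS/MS with channel sums equalised. Thermal stability is expressed against control samples, from duplicates, as a log2 fold change.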
# Chain of UniProt O00471 (O00471 whole entry, looked up): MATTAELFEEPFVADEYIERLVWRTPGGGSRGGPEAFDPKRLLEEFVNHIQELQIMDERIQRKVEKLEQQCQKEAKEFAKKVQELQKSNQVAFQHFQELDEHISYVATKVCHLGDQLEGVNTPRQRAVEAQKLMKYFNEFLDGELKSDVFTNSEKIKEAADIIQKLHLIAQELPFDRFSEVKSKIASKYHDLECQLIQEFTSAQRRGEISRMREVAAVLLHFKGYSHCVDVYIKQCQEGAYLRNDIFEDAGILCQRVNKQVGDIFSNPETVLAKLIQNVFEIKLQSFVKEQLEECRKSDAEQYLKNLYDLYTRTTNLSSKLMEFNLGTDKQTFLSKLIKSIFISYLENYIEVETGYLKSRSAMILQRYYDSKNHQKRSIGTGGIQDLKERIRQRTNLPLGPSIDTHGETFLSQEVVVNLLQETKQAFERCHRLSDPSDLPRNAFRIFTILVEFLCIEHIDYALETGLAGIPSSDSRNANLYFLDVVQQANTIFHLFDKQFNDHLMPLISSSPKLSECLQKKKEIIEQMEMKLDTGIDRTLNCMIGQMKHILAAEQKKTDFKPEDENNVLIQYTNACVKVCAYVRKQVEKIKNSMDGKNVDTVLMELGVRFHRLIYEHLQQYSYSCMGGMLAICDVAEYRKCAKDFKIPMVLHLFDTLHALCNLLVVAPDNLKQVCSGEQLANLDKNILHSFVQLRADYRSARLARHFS
# Chain of UniProt Q8NF50 (Q8NF50 whole entry, looked up): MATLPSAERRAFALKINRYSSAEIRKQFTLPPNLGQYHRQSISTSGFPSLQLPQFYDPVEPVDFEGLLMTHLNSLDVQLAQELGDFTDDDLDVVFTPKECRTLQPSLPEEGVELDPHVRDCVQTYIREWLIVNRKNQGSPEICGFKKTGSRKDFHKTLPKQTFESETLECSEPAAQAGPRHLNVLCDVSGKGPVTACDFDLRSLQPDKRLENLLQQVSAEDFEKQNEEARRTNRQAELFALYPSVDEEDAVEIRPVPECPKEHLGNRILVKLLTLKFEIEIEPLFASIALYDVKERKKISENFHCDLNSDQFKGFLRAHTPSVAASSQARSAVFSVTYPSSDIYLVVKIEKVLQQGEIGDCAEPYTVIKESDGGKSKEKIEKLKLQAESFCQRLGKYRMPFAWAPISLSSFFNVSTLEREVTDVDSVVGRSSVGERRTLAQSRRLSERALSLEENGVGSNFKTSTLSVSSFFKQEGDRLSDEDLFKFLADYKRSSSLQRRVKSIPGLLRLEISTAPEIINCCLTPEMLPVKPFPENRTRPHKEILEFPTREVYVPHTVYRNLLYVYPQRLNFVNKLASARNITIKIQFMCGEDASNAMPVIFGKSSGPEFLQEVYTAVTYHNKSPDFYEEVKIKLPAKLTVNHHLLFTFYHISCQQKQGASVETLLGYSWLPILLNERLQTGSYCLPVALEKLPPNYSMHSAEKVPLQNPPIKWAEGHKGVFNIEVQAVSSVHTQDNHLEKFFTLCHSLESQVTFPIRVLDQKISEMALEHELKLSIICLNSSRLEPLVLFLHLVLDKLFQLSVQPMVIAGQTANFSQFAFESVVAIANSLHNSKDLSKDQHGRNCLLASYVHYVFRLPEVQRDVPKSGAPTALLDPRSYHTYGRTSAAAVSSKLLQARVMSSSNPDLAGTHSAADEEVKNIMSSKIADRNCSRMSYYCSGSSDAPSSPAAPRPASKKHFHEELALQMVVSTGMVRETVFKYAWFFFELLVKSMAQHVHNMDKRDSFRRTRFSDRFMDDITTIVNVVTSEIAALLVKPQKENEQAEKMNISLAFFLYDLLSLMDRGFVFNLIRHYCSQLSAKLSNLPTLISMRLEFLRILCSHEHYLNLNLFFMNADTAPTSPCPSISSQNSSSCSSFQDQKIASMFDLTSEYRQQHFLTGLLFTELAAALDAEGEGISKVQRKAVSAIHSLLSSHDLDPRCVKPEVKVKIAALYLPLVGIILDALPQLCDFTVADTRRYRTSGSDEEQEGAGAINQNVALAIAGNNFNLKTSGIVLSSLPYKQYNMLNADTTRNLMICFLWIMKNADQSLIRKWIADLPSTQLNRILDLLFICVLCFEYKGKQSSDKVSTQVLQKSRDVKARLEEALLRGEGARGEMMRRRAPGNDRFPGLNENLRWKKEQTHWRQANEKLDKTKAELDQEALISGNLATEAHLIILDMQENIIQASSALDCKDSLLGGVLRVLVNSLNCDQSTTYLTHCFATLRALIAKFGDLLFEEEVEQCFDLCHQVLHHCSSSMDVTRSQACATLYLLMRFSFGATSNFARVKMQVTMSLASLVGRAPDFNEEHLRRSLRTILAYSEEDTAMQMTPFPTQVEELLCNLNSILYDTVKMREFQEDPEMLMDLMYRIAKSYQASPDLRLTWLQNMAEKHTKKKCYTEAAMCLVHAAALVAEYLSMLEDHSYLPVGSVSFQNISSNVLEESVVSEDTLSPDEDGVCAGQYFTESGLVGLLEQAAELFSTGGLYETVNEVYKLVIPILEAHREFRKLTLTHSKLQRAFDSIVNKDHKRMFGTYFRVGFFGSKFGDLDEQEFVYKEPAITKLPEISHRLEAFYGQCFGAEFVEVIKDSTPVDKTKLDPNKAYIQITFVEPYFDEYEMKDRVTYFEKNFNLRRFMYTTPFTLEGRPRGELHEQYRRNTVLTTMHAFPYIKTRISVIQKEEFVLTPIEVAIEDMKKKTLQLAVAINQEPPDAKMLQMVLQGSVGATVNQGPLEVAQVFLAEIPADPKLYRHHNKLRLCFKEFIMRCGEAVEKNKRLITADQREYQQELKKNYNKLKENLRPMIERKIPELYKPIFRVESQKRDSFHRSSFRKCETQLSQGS
# Chain of UniProt Q04637 (Q04637 whole entry, looked up): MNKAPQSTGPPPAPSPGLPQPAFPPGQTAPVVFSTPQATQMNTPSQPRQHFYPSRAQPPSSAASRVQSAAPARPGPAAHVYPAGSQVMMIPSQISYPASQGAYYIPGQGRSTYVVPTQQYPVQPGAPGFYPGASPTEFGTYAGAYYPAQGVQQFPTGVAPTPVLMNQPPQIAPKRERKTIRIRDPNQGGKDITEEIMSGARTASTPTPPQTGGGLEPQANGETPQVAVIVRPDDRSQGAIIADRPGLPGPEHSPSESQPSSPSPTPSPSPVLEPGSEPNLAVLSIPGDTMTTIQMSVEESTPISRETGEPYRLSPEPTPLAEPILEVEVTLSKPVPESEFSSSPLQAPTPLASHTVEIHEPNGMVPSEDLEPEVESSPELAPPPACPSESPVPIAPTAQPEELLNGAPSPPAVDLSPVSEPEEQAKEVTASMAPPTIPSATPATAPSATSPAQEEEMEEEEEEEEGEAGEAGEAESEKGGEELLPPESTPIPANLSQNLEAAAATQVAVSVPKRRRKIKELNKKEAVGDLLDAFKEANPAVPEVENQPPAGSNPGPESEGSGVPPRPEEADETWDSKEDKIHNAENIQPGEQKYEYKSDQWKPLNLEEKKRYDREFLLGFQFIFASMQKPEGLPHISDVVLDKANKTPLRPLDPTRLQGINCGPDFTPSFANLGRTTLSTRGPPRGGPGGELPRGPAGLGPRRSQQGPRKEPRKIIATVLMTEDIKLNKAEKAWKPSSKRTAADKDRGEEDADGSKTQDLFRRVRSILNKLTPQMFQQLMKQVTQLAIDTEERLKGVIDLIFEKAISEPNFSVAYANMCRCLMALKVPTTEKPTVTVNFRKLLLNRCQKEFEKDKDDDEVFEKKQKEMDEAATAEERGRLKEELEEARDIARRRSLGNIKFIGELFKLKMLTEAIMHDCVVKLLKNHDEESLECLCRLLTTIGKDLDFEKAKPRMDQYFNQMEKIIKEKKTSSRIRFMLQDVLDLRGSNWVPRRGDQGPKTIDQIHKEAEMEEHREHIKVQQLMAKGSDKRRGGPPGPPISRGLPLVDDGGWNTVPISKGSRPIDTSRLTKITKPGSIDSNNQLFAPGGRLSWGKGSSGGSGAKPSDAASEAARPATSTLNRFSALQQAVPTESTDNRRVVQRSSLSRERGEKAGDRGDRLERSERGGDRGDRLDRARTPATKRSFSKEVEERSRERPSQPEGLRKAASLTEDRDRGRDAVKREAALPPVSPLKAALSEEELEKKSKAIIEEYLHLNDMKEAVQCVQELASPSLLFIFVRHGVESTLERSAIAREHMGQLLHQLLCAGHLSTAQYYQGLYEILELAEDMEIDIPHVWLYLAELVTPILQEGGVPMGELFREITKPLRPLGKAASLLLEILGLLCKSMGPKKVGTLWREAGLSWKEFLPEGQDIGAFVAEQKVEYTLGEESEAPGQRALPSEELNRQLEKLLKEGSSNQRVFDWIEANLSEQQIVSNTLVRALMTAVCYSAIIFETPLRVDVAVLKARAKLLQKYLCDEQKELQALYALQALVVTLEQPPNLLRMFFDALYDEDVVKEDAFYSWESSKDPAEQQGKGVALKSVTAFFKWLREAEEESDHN
# Chain of UniProt P25685 (P25685 whole entry, looked up): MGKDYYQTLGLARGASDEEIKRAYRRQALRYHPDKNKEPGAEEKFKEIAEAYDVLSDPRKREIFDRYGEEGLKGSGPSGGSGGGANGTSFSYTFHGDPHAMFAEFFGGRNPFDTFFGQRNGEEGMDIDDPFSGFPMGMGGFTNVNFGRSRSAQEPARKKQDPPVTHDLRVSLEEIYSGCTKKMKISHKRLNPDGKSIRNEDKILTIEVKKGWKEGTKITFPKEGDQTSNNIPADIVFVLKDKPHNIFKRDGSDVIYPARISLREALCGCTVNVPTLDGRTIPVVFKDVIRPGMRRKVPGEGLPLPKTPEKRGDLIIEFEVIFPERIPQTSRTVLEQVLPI
# Chain of UniProt Q9H777 (Q9H777 whole entry, looked up): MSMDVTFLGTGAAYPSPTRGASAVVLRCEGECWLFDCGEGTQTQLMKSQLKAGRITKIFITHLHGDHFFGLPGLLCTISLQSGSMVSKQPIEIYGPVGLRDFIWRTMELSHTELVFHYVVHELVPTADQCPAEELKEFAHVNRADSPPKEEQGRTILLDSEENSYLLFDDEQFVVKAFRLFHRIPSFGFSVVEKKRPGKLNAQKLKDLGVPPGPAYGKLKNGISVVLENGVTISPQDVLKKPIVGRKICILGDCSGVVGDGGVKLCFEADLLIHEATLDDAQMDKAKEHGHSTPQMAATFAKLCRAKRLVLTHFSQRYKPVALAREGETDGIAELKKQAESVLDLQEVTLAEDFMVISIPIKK
row,Target,log2 fold change
1,EIF4E isoform 2 (UniProt P06730),0.062
2,EXOC8 (UniProt Q8IYI6),-0.013
3,FAM177A1 isoform 2 (UniProt Q8N128),0.05
4,DCAF12 (UniProt Q5T6F0),0.025
5,DPYSL2 (UniProt Q16555),-0.015
6,DFFB (UniProt O76075),-0.024
7,DYRK1A isoform 2 (UniProt Q13627),0.003
8,EFCAB14 (UniProt O75071),0.001
9,DHX40 (UniProt Q8IX18),-0.055
10,EXOC6 (UniProt Q8TAG9),0.014
11,DHRS3 (UniProt O75911),-0.041
12,EXOC5 (UniProt O00471),0.002
13,DNAJC7 (UniProt Q99615),-0.034
14,DPH5 isoform 5 (UniProt Q9H2P9),-0.045
15,EEF1A1 (UniProt P68104),0.046
16,DCAF6 isoform 3 (UniProt Q58WW2),-0.008
17,DHX16 (UniProt O60231),0.01

row,Target,log2 fold change
1,DNAJB1 (UniProt P25685),-0.085
2,DDX39A (UniProt O00148),0.022
3,DNAH11 (UniProt Q96DT5),0.115
4,DTYMK (UniProt P23919),0.013
5,DCAF10 (UniProt Q5QP82),0.307
6,DNAJC24 (UniProt Q6P3W2),0.186
7,DCAF4 (UniProt Q8WV16),-0.146
8,EEA1 (UniProt Q15075),-0.005
9,ETNK1 (UniProt Q9HBU6),-0.008
10,ELAC1 (UniProt Q9H777),0.069
11,EGLN1 (UniProt Q9GZT9),0
12,DOCK8 (UniProt Q8NF50),-0.044
13,FAM118B (UniProt Q9BPY3),-0.011
14,DBN1 isoform 3 (UniProt Q16643),-0.038
15,EIF4A1 (UniProt P60842),-0.083
16,EIF4G1 isoform 8 (UniProt Q04637),0.024
17,DAXX (UniProt Q9UER7),-0.025
